Our source for the Potency, activity change, negative = inhibition and outcome values is PubChem BioAssay (NCATS).

Each structure is given as a SMILES string. A number with no mark means an inactive call. Results filed as inconclusive are left out. Active and inactive are the calls of the source. Unless noted, calls follow the shape of the dose curve; as a rule, active = well fitted curve in the direction sought with a large enough effect; inconclusive = small, poorly fitted or top-dose-only effect, or another doubt; inactive = no such curve, though single readings can be large; an effect the other way counts as inactive or inconclusive.

Test [1] has as its target Cytochrome P450 1A2 (Homo sapiens) (UniProt P05177). Briefly: p450-cyp1a2 (AID 410; calls by dose curve; also: potency is read from the fitted curve at half-maximal effect). An outline of the steps:
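20nM CYP1A2, 100uM Luciferin-ME (=Km), 100mM KPO4; cpd 10 min RT; +NADPH regen, 60 min RT; stop/detect 20 min; luminescence. Normalized to furafylline 57 uM = full inhibition.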

Test [2] in a line: NFAT Signaling Pathway (AID 444; active = well fitted curve in either direction with a large enough effect, not every such curve was filed as active;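 also: carbachol stimulus at about its EC50 of 1 µM final; % is scaled to controls: 0 for no effect and ±100 for the full control effect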). The following applies: Jurkat NFAT-bla M1, carbachol, beta-lactamase ratio, 5 h; at 38 µM (top of the series). An outline of the steps:
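Jurkat cells with NFAT-driven β-lactamase reporter and co-expressed M1 receptor, stimulated with carbachol (final 1 uM, ~EC50), compound titration, 5 h at 37 °C. CCF4 loaded 1 h at RT; 460/530 nm ratio gave %activity and AC50.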

Test [3] can be described thus: Stat Signaling Pathway (AID 446; active = well fitted curve in either direction with a large enough effect, not every such curve was filed as active;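 also: ME-180 cervical cancer cells given 40 pM IL-6 alongside compound; SIE-controlled beta-lactamase reporter measured as 460/530 nm FRET emission ratio; % is scaled to controls: 0 for no effect and ±100 for the full control effect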). In outline: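 Compound effects on IL-6-induced STAT reporter activity were measured in ME-180 cells. After overnight culture, cells were co-treated with 40 pM IL-6 for 5 hrs before beta-lactamase substrate loading at room temperature.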
The target in test [4] is Glucocorticoid receptor (Homo sapiens) (UniProt P04150). Briefly: GR-GFP Redistribution (AID 450;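 active = compounds whose dose series gives a full or clear partial fitted curve of increased nuclear translocation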; also: potency is read from the fitted curve at half-maximal effect). Particulars: U2OS GR-GFP nuclear translocation, laser cytometry, 2 h.
Test [5] has the same target. The test is described as follows: GR-EFC Redistribution (AID 451; calls by dose curve; also: potency is read from the fitted curve at half-maximal effect). Particulars: CHO-K1 GR-EFC translocation, beta-gal luminescence, 2 h. In outline:
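CHO-K1 cells expressing nuclear EA and GR-ED fragments of b-gal; compounds titrated up to 46 uM final, 2 h at 37 C. GR nuclear translocation read as complemented b-gal luminescence after 1 h RT detection.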

Test [6] has as its target Mitogen-activated protein kinase 10 (Mus musculus) (UniProt Q61831). Briefly: JNK3 AlphaScreen Assay (AID 530; active = well fitted curve in either direction with a large enough effect, not every such curve was filed as active;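 also: kinase came from lysate of stimulated human HepG2 cells; signal reports phosphorylation of biotinylated GST-cJun 1-79 at Ser73 with 10 µM ATP; % is scaled to controls: 0 for no effect and ±100 for the full control effect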). In outline: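 HepG2 lysate (IL-1b/TNFa pre-activated) + biotin-GST-cJun 1-79 + anti-pSer73 cJun; cpd titration, 15 min RT; ATP 10 uM start; Tris pH 7.6, MgCl2, DTT, vanadate; beads in EDTA buffer; AlphaScreen.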
In general terms: Bead proximity is the source of the signal in Alpha formats.

Test [7] addresses 3',5'-cyclic-AMP phosphodiesterase 4B (Homo sapiens) (UniProt Q07343). The test is described as follows: qHTS Assay for Inhibitors of PDE-IV (AID 607; active = well fitted activation curve with a large enough effect in the main read-out, with a control signal flat, not every such curve was filed as active; also: % of control where 0% means no effect). In outline:
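ACTOne HEK293 cells carry a modified cAMP-gated CNG channel and express endogenous PDE4; plated 1000 cells/well, compounds up to 22.9 uM final. Membrane-potential dye fluorescence (ex 535/em 590) was read; parental cells received 10 uM forskolin + 100 uM RO 20-1724.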
For orientation: Quantitative high-throughput screening tests each substance at several concentrations.

Test [8] has as its target Guanine nucleotide-binding protein G(i) subunit alpha-1 (Homo sapiens) (UniProt P63096). Briefly: qHTS Assay for Inhibitors of RGS12 GoLoco Motif Activity (Green Fluorophore) (AID 879).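 Also: 0% = labeled peptide with Gαi1 and full inhibition = labeled peptide alone without protein; negative values mean loss of peptide binding seen as reduced polarization.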 An outline of the steps: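 A drop in FITC polarization marked displacement of the FITC-tagged RGS12 GoLoco peptide (10 nM) from Gαi1 (50 nM). Compounds were incubated 10 min at room temperature in Tris pH 7.5 buffer containing 150 mM NaCl, 0.1 mM GDP and 0.05% NP40; unlabeled peptide titration served as control.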

Test [9] deals with Cytochrome P450 3A4 (Homo sapiens) (UniProt P08684). The test is described as follows: qHTS Assay for Inhibitors and Substrates of Cytochrome P450 3A4 (AID 884). Also: % is scaled to controls: 0 for no effect and ±100 for the full control effect; nearly all actives have a fitted effect of over 50% in size. An outline of the steps: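 Luminescent readout of luciferin produced by CYP3A4 (20 nM) dealkylation of Luciferin-PPXE, 25 uM (its KM). NADPH-driven reaction ran 60 min at RT after 10 min compound preincubation; data scaled to 57 uM ketoconazole as 100% inhibition.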

Test [10] shares this target. The test is described as follows: qHTS Assay for Activators of Cytochrome P450 3A4 (AID 885). Also: potency is read from the fitted curve at half-maximal effect; nearly all actives have a fitted effect of over 65% in size. An outline of the steps:
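CYP3A4 activity: Luciferin-PPXE O-dealkylation, 25uM substrate, 200mM KPO4, RT throughout. Read-out is luciferase luminescence; higher values reflect activation.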

Test [11] can be described thus: qHTS Assay for Identification of Small Molecule Antagonists for NFkB Signaling Pathway (AID 895; active = well fitted inhibition curve with a large enough effect in the signal ratio, with a control signal flat, not every such curve was filed as active; the % refers to the signal ratio; also: % is scaled to controls: 0 for no effect and ±100 for the full control effect). In outline: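 ME-180 NFkB-bla cells (beta-lactamase under NFkB response element), plated overnight, treated with compound then 10 pM TNF alpha (about EC50) for 5 hrs at 37 C. LiveBLAzer FRET read at 460/530 nm emission, 405 nm excitation.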
Test [12] concerns the target Cytochrome P450 2C19 (Homo sapiens) (UniProt P33261). Briefly: qHTS Assay for Inhibitors and Substrates of Cytochrome P450 2C19 (AID 899). Also: potency is read from the fitted curve at half-maximal effect; nearly all actives have a fitted effect of over 60% in size. In outline: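 Signal comes from luciferase acting on luciferin released by CYP2C19-mediated hydroxylation of Luciferin-H EGE, 10uM (KM). Assay mix: 5nM enzyme, 50mM KPO4; 60 min at 37C with NADPH regeneration. Data normalized against 57uM ketoconazole.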

Test [13] is described as follows: qHTS Assay for Identification of Small Molecule Agonists for Thrombopoietin (TPO) Signaling Pathway (AID 917). Also: % is scaled to controls: 0 for no effect and ±100 for the full control effect. In outline:
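Ba/F3 (mouse) + hTPO receptor + GpIIb-promoter luciferase; IL-3 withdrawn overnight; compound + 26 pM TPO (EC50), 24 hrs, 37 C, 5% CO2; Steadylite luminescence, 10 min RT.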

Test [14] deals with Muscarinic acetylcholine receptor M1 (Rattus norvegicus) (UniProt P08482). Briefly: qHTS Assay for Antagonists of Acetylcholine Muscarinic M1 Receptor: Kinetic Measurement of Intracellular Calcium Response (AID 943). Also: nearly all actives have a fitted effect of over 75% in size. In outline: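 Read-out: peak over basal Fluo-4 fluorescence, kinetic at 1 Hz for 4 min after EC80 carbachol (100 nM final). Rat M1-CHO cells, dye loaded 1 h at 37C, compound added 10 min before agonist.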

Test [15] shares this target. The test is described as follows: qHTS Assay for Antagonists of Acetylcholine Muscarinic M1 Receptor: Measurement of IP-One Response (AID 944). Also: nearly all actives have a fitted effect of over 75% in size. An outline of the steps:
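Read-out: HTRF competition between d2-IP1 and Eu-cryptate anti-IP1 antibody, emission 620 and 665 nm. Stimulus was carbachol, EC80 (200 nM), for 30 min in M1-CHO cells (rat receptor), after 10 min compound pre-treatment.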

Test [16] concerns the target Pyruvate kinase PKM (Homo sapiens) (UniProt P14618). Briefly: qHTS Assay for Activators of Human Muscle Pyruvate Kinase (AID 954; active = well fitted curve in the direction sought with a large enough effect, not every such curve was filed as active;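 also: 0% = uninhibited enzyme and -100% = no enzyme or full thiadiazolimine inhibition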). In outline: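 A coupled luminescent readout tracked ATP made from ADP by purified PKM2. Final conditions included 0.1 nM enzyme, PEP and ADP at 0.5 and 0.1 mM, pH 7.2 imidazole buffer with BSA, and a one-hour room-temperature reaction.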

Test [17] addresses Alpha-galactosidase (Coffea arabica) (UniProt Q42656). The test is described as follows: Counterscreen for Glucocerebrosidase Inhibitors: qHTS Assay for Coffee Bean alpha-Galactosidase at pH 4.5 (AID 957).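 Also: plate controls were enzyme alone for no effect and no enzyme for full effect.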 An outline of the steps:
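Fluorogenic read-out: 4-methylumbelliferone at Ex 365/Em 440 nm after NaOH/glycine stop (pH 10). Enzyme 2 nM, 4-MU-alpha-galactoside 80 uM, citrate buffer pH 4.5, 20 min RT; normalized to no-enzyme and enzyme controls.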
For orientation: The purpose of a counterscreen is to sort out artefacts and off-target activity.

Test [18] deals with Pyruvate kinase (Leishmania mexicana) (UniProt Q27686). The test is described as follows: qHTS Validation Assay for Activators of Leishmania Mexicana Pyruvate Kinase (AID 959). In outline: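 Purified LmPYK (E451W mutant, 0.2 nM) was incubated 1 h at room temperature with 0.5 mM PEP and 0.1 mM ADP in 50 mM imidazole pH 7.2, 50 mM KCl, 7 mM MgCl2; ATP formed was read by PKLight luminescence, normalized to DMSO wells.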

In test [19] the target is Alpha-galactosidase A (Homo sapiens) (UniProt P06280). The test is described as follows: Counterscreen for Glucocerebrosidase Inhibitors: qHTS Assay for Human alpha-Galactosidase at pH 4.5 (AID 992). Also: 0% is about no effect. In outline:
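Citrate buffer pH 4.5, Tween-20 0.005%. Enzyme 2 nM, substrate 80 uM, 20 min RT. Stop pH 10. Fluorescence Ex 365/Em 440. AC50 by Hill fit.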

Test [20] deals with alpha-glucosidase (Oryza sativa, rice) (UniProt Q653V4). Briefly: Counterscreen for Glucocerebrosidase Inhibitors: qHTS Assay for Rice alpha-Glucosidase at pH 5.0 (AID 997).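 Also: 0% = full activity with enzyme and -100% = basal without enzyme.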 In outline:
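Endpoint fluorogenic assay at pH 5.0: compounds (0.7 nM to 77 uM) titrated against 4 nM rice enzyme and 400 uM 4-MU-alpha-glucoside for 20 min at room temperature; NaOH/glycine stop, read ex 365/em 440 nm, Hill-fitted AC50.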

In test [21] the target is Alpha-galactosidase (Coffea arabica) (UniProt Q42656). Briefly: Counterscreen for Glucocerebrosidase Inhibitors: qHTS Assay for Coffee Bean alpha-Galactosidase at pH 5.9 (AID 998).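 Also: plate controls were uninhibited enzyme for no effect and no-enzyme basal signal for full effect.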 An outline of the steps:
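Enzyme 2 nM + cpd (0.7 nM–77 uM titration) + 4-MU-alpha-Gal 80 uM, pH 5.9 citrate/Tween-20, RT 20 min, NaOH/glycine stop pH 10, fluor 365/440. Normalized to no-enzyme and full-activity controls; Hill-fit AC50.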

Test [22] in a line: Validation of Assay for Modulators of Lamin A Splicing (AID 1459; active = well fitted curve in the direction sought with a large enough effect in the signal ratio; the % refers to the signal ratio;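 also: cells exposed to compound for two days before reading; 0% is about no effect; ratio rise marks activators and ratio drop marks inhibitors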). An outline of the steps: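 Readout: ratio of GFP (500-530 nm) to RFP (575-640 nm) total object intensity by 488 nm laser-scanning cytometry after 48 hrs. Cells were HeLa S3 clones carrying lamin A-EGFP minigene plus DsRed2 viability reporter; vehicle 0.5% DMSO final.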
The nature of test [23]: Counterscreen for APE1 Inhibitors: Fluorescent Dye Displacement Validation Assay (AID 1707).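 Also: plate controls were ThO with dsDNA and no compound for no effect and ThO without dsDNA for full effect.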 In outline:
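Signal: ThO fluorescence (ex 480 nm/em 540 nm) on binding 50 nM dsDNA; displacement by test compound reduces it. Conditions: 250 nM dye, 50 mM Tris-HCl pH7.5, 2 mM MgCl2, 50mM NaCl, 0.01% Tween-20.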

Chain of Alpha-galactosidase (Coffea arabica) (Q42656 whole entry, looked up): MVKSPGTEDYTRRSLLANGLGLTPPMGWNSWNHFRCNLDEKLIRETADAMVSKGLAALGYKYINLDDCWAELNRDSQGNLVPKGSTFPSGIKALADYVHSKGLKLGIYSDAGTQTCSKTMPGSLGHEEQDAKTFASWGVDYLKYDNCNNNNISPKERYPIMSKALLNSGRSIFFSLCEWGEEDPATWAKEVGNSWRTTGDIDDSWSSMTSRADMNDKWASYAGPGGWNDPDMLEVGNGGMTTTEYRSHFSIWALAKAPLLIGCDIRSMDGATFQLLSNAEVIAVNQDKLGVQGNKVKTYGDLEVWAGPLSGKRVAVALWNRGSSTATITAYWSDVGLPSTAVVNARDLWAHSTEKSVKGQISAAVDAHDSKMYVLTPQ
Chain of Glucocorticoid receptor (Homo sapiens) (P04150 whole entry, looked up): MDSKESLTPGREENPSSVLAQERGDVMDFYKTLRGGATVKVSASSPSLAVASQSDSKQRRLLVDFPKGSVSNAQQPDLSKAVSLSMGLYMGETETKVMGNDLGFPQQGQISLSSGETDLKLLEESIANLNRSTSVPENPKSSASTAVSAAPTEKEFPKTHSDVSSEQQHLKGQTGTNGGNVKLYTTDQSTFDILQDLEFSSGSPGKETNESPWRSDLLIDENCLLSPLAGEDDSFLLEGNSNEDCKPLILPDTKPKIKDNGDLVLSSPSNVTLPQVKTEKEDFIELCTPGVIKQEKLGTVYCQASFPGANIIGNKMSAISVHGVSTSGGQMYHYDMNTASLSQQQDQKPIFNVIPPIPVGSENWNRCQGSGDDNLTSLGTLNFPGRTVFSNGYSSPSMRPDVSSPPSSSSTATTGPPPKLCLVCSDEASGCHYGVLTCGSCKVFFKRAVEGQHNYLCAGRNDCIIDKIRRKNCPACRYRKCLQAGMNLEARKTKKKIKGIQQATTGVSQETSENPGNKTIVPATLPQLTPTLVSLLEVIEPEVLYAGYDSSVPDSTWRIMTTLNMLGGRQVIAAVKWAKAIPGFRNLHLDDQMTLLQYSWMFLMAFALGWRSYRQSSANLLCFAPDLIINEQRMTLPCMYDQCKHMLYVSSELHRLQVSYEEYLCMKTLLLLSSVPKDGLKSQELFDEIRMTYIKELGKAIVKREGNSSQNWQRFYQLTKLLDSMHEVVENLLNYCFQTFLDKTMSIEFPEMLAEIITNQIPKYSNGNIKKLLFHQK
Chain of Muscarinic acetylcholine receptor M1 (Rattus norvegicus) (P08482 whole entry, looked up): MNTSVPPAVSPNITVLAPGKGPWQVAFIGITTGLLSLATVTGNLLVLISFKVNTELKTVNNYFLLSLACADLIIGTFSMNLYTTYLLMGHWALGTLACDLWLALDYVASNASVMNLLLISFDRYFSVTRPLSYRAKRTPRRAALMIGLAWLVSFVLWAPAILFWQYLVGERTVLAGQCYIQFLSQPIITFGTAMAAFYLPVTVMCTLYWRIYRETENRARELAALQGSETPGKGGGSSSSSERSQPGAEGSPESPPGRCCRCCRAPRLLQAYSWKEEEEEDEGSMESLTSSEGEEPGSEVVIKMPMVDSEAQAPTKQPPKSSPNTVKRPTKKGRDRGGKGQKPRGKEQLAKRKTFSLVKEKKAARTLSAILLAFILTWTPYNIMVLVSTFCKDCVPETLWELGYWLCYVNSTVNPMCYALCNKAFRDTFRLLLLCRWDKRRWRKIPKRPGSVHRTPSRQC
Chain of Cytochrome P450 3A4 (Homo sapiens) (P08684 whole entry, looked up): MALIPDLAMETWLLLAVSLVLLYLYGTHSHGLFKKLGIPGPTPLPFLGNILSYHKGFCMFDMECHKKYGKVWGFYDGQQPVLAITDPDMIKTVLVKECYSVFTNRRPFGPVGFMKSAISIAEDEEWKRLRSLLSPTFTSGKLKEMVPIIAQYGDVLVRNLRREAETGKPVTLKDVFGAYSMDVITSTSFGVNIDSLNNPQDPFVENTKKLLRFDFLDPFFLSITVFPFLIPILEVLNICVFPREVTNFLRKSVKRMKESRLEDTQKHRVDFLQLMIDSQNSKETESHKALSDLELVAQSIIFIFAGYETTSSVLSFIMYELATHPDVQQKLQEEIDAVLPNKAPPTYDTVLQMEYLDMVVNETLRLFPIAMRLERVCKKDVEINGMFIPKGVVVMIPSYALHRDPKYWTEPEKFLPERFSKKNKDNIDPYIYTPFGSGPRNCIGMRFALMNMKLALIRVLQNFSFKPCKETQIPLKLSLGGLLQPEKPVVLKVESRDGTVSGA
Chain of 3',5'-cyclic-AMP phosphodiesterase 4B (Homo sapiens) (Q07343 whole entry, looked up): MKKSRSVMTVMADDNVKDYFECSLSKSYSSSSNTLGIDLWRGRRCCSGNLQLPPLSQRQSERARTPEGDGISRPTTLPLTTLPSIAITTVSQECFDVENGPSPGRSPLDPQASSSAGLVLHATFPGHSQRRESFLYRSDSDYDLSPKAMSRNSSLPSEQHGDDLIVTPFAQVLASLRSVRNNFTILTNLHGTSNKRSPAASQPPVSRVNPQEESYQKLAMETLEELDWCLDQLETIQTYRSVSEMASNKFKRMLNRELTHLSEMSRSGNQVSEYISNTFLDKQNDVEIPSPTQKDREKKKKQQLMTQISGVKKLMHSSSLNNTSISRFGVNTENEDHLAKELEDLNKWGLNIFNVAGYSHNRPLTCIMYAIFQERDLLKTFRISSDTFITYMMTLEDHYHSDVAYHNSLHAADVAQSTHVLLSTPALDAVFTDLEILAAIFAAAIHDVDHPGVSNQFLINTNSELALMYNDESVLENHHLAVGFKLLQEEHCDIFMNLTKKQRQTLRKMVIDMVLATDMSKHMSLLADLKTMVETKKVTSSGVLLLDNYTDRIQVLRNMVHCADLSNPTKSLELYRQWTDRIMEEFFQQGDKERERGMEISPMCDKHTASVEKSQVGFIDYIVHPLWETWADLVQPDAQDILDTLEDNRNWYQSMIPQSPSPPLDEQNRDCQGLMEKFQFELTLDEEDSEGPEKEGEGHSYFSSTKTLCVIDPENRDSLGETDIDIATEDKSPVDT
Chain of Pyruvate kinase PKM (Homo sapiens) (P14618 whole entry, looked up): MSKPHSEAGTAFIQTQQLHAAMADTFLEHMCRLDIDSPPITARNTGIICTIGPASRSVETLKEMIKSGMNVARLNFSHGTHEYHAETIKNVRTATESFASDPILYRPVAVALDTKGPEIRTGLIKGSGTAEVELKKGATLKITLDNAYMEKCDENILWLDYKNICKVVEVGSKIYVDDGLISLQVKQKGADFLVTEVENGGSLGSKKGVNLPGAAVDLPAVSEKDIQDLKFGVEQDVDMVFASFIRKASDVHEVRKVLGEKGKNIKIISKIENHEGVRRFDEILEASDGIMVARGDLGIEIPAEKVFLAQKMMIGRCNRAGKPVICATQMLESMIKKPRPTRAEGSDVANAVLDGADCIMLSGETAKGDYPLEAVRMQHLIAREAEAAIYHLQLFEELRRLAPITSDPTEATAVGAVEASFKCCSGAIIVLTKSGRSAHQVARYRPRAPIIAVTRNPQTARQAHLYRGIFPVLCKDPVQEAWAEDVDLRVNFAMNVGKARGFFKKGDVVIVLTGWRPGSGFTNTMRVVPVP
Chain of Cytochrome P450 2C19 (Homo sapiens) (P33261 whole entry, looked up): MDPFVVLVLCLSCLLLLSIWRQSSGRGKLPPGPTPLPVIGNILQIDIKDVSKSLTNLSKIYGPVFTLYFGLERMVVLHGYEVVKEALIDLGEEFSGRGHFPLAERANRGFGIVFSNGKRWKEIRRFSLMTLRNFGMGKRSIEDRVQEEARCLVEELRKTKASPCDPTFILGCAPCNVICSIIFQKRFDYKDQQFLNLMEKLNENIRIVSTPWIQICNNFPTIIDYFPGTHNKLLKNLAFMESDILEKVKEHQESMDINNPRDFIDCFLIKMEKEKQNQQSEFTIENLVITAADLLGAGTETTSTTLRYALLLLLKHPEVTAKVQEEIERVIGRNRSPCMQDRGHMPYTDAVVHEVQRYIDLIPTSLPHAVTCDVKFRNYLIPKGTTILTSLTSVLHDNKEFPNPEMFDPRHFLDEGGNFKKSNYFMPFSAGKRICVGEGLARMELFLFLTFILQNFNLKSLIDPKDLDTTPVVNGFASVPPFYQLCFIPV
Chain of Guanine nucleotide-binding protein G(i) subunit alpha-1 (Homo sapiens) (P63096 whole entry, looked up): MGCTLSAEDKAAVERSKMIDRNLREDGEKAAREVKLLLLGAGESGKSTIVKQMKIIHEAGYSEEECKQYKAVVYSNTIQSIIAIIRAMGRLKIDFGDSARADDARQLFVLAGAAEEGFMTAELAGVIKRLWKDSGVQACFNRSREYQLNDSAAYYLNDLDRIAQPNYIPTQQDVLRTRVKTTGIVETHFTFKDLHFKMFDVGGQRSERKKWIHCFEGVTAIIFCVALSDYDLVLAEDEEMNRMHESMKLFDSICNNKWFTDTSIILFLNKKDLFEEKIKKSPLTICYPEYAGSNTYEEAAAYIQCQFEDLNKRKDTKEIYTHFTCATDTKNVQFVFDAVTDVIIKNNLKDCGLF
Chain of Alpha-galactosidase A (Homo sapiens) (P06280 whole entry, looked up): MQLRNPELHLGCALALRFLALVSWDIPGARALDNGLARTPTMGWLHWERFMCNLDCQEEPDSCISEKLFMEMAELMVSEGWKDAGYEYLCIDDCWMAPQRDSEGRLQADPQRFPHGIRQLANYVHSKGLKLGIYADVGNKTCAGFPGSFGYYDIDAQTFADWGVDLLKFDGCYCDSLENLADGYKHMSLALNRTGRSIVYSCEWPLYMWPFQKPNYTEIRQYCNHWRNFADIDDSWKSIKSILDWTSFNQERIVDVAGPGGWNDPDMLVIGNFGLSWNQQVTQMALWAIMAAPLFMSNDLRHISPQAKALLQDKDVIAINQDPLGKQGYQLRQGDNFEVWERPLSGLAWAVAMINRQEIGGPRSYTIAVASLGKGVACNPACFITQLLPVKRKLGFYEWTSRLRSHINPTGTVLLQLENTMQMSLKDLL

Take `COC(=O)c1cc2c(cn1)[nH]c1ccccc12`: the Potency was 0.631 µM (active) in [1]; above 46 µM in [4]; above 46 µM in test [5]; 15.8 µM (active) in [10]; 3.98 µM (active) in [12]. Also, the activity change, negative = inhibition in test [2] is -0.308%. The compound was called inactive in test [3], in test [6], in test [8], in [13], in test [16] and in [17]. For the same compound, the call in test [19], in test [20], in test [21] and in [22] was inactive. Also, the Potency result in [7], in [9], in test [11], in test [14], in test [15] and in test [18] was “inactive” each time. The Potency entry in test [23] was “inactive”.
